Screening data from PubChem BioAssay.
Most compounds without a hit are left out; they make up all but 2.8% or so of the library.
TNF death inh: TNF-alpha cell death inhibition in Jurkat FADD-/- cells. Jurkat FADD-/- TNF necroptosis rescue, ATP luminescence, 24 h; 0 = TNF only, 100 = no-TNF cells. activation (protection from cell death), % at 10 µM. 220,000 tested, 0.068% active. AID 463075;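 active = activation, meaning protection from cell death, of at least 50% relative to plate controls; inactive = activation below 50%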;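 also: necroptosis triggered by 40 ng/mL TNF-alpha added together with compound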
Mcl1-Noxa inh: disrupts binding of human Mcl-1 to Noxa peptide. TR-FRET Mcl-1/Noxa peptide binding, 2 h. Q07820. 220,000 tested, 1.5% active. inhibition, % at 21.7 µM;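 active = compounds that cut the protein-peptide binding signal by more than 50% relative to plate controls in a single-dose test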;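 also: His-tagged Mcl-1 with rhodamine Noxa BH3 peptide and terbium anti-His antibody; 0% = Mcl-1 plus Noxa peptide wells and 100% = peptide-only wells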
Target sequence (Q07820 whole entry, looked up): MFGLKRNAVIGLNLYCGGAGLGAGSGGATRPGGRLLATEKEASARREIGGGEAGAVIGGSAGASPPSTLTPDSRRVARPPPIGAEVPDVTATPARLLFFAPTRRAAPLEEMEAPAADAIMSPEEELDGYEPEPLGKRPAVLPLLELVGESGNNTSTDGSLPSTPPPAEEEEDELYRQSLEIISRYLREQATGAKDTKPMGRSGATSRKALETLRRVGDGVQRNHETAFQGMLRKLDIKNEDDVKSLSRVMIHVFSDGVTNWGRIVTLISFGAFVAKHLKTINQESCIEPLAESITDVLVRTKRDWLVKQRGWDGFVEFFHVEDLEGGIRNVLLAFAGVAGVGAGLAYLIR
zVAD death inh: blocks zVAD induced death of L929 cells; L929 zVAD necroptosis rescue, ATP luminescence, 24 h; with zVAD 60 µM; viability rescue, % at 10 µM; 220,000 tested, 0.38% active; AID 1377;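 active = activation, scaled between plate controls, above about 75%, limit read from the data; inactive = activation under that limit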;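 also: 0% = zVAD with DMSO and 100% = DMSO alone without zVAD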
Calpain2 inh: blocks pig calpain II enzyme activity. purified calpain II, fluorogenic peptide substrate, 30 min. inhibition, % at 16 µM. 220,000 tested, 0.37% active. AID 1236;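 active = inhibition above about 50%, limit read from the data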
Mcl1-Bid inh: Mcl-1/Bid interaction inhibition. TR-FRET Mcl-1/Bid-Dy647 peptide binding, 1536-well. inhibition, % at 21.7 µM. 220,000 tested, 0.97% active. AID 1021;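 active = compounds that cut the binding signal by more than half at the single screening dose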;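 also: His-tagged Mcl-1 with europium anti-His antibody binding Bid BH3 peptide; 0% = Mcl-1 plus peptide wells and 100% = peptide-only wells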
Bim-Mcl-1: inhibitors of Bim-Mcl-1 interaction, human | 190,000 tested, 0.1% active | Q07820 | inhibition, % at 10 µM | Bead-based flow cytometry, Bim peptide-Mcl-1 binding; in the data active = inhibition above about 40%;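 also: 0% = no compound tracer wells and 100% = peptide blocker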
zVAD death conf: confirmed blocker of zVAD induced death in L929 cells; shares compounds with zVAD death inh; L929 zVAD-induced necroptosis rescue, ATP luminescence, 24 h; activation (protection from necroptosis), % at 10 µM; AID 463117; 760 tested, 16% active;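 active = mean protection from necroptosis of at least 50% over duplicate tests; inactive = mean protection below 50%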;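 also: 0% = cells with zVAD alone and 100% = vehicle cells without zVAD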
* = called active by the depositor; / = no result given.

SMILES	TNF death inh	Mcl1-Noxa inh	zVAD death inh	Calpain2 inh	Mcl1-Bid inh	Bim-Mcl-1	zVAD death conf
COC(=O)/C(C#N)=C\c1c(OC)[nH]c2ccccc12	-1.5	35.1	1.2	-7.8	-90.0	/	/
Fc1cccc(Cl)c1/C=N/Nc1ccccn1	16.0	8.9	83.4*	2.5	-18.0	-1.0	1.1
Cc1cc(C(=O)N/N=C/c2cccs2)n[nH]1	20.1	5.3	81.9*	-2.6	2.6	0.0	2.3
CCN(c1ccccc1)S(=O)(=O)c1ccc(Oc2ccc(-n3ccnc3)cc2)nc1	0.7	3.7	86.8*	-8.1	-7.0	-5.0	1.2
CCc1nnc(NS(=O)(=O)c2ccc(NC(=O)OC)cc2)s1	-9.0	18.5	0.5	-1.2	4.3	/	/
CC(C)Sc1ncc(S(=O)(=O)c2ccccc2)c(=O)[nH]1	0.0	22.4	0.3	-0.6	0.9	-2.0	/
COc1cc(/C=N/Nc2ccc(C(F)(F)F)cn2)cc(OC)c1O	36.1	56.8*	80.7*	35.2	-19.0	0.0	74.9*
C(=N\Nc1nc2ccccc2[nH]1)/c1c[nH]c2ccccc12	34.4	15.8	80.5*	-1.2	-27.8	-4.0	34.6
CCOc1ccc(N(Cc2ccccc2F)C2=NC3CS(=O)(=O)CC3S2)cc1 (centres undefined)	-2.5	11.2	-0.6	5.8	5.6	-2.0	/
C=CCn1c(Sc2nnc(C)s2)nc2c1c(=O)[nH]c(=O)n2C	-1.4	-1.6	-0.2	-13.6	-12.8	-3.0	/
COc1ccccc1OCCN(C#N)c1nc(N(C)C)nc(N(C)C)n1	1.2	2.9	-1.2	4.9	-15.4	-1.0	/
Cc1nn(C(C)C(=O)N2CCc3ccccc32)c(C)c1[N+](=O)[O-] (centres undefined)	-2.1	-0.1	-0.1	-37.6	-24.2	-1.0	/
Clc1ccc2noc(-c3ccccc3)c2c1	-1.6	6.7	-0.5	1.6	2.6	0.0	/
CCOC(=O)CCC(=O)NNC(=O)c1ccc(NC(=O)c2ccccc2)cc1	-0.6	22.6	75.4*	16.4	-26.8	-27.0	12.4
Cc1ccc(-n2nnnc2SCC(=O)N2CC(=O)Nc3ccccc32)cc1	8.0	15.1	-0.6	-19.2	-29.6	-2.0	/
Cc1cc(C(=O)N/N=C/c2ccc(-c3cccc(Cl)c3)o2)n[nH]1	23.3	-1.5	75.4*	-31.6	-19.9	/	6.7
Cc1cc(C(=O)N/N=C/C=C/c2cccc([N+](=O)[O-])c2)n[nH]1	18.6	12.7	87.2*	18.0	5.0	0.0	0.5
Cc1cnc(NC(=O)c2ccco2)s1	-0.2	3.8	83.0*	11.0	-25.4	-2.0	9.6
CC1CCCN(Cc2c(O)ccc3c(=O)c(-c4nc5ccccc5s4)c(N)oc23)C1 (centres undefined)	-4.3	48.8	78.0*	-90.5	2.7	6.0	37.9
Cc1cc(C)cc(NC(=O)Nc2ccc(N3CCCCC3)cc2)c1	2.1	22.9	77.5*	0.4	-24.5	/	34.3
CCOC(=O)C1C(=O)NC(SCC(=O)Nc2nccs2)=C(C#N)C1c1ccccc1OCC (centres undefined)	16.4	14.4	88.2*	-8.8	-4.6	-8.0	67.1*
Fc1cccc(/C=N/Nc2ccccn2)c1	19.9	17.2	76.1*	-3.3	-41.4	-4.0	0.9
Cc1ccc(N=c2oc3cc(O)ccc3cc2C(N)=O)cc1	-11.1	16.6	78.6*	-206.5	-11.1	0.0	37.7
COc1ccc(OCc2nnc(NC(=O)Nc3ccccc3F)s2)cc1	3.2	7.1	83.4*	-7.7	-50.5	/	4.6
CCN1C(=O)/C(=C/c2ccc(C)s2)NC1=S	49.1	12.6	98.5*	27.1	-93.7	9.0	93.8*
SMILES	TNF death inh	Mcl1-Noxa inh	zVAD death inh	Calpain2 inh	Mcl1-Bid inh	Bim-Mcl-1	zVAD death conf
O=C(Nc1ccc(N2CCOCC2)cc1)c1cc2c(s1)CCCCC2	2.7	-15.1	75.3*	-36.1	-64.8	0.0	4.6
O=C1N=C(N2CCc3ccccc3C2)S/C1=C\c1cccc(O)c1	1.6	33.8	1.8	-20.8	-69.4	-16.0	/
O=C(O)c1cccnc1SCC(=O)C12CC3CC(CC(C3)C1)C2	3.0	-29.9	0.5	7.1	-6.9	/	/
O=C(Nc1nnc(-c2ccncc2)s1)Nc1ccccc1F	4.5	15.2	78.4*	22.6	21.4	0.0	4.1
CCCCCCCC1CC(/C(C)=N/NC(N)=O)OC1=O (centres undefined)	-0.7	3.1	/	-10.3	-3.4	-3.0	/
O=C(O)CCCN1C(=O)/C(=C\c2ccco2)SC1=S	-0.4	1.0	-0.8	-23.9	-87.2	-2.0	/
COc1ccc2nc(NC(=O)CN3CCN(C)CC3)sc2c1	-0.6	19.9	92.0*	-1.9	29.3	0.0	37.2
COc1ccc(/C=N/NC(=O)Cc2cc(OC)c(OC)cc2[N+](=O)[O-])cc1	2.1	-2.9	1.7	1.2	-24.7	-1.0	/
COc1ccc(NC(=O)c2ccc(S(=O)(=O)C(F)F)cc2)c(OC)c1	0.5	8.4	77.3*	-11.3	-23.8	0.0	1.3
O=C(NNc1c2ccccc2nc2ccccc12)c1cccc(O)c1	-10.0	45.6	-0.5	1.2	-39.0	-10.0	/
CC(=O)c1cnc(Nc2ccc(C)cc2)s1	14.2	1.2	84.1*	17.9	-31.4	0.0	3.3
COC(=O)c1ccc(/C=N/Nc2nc(C)c(C)s2)cc1	10.9	7.4	79.9*	16.4	-9.1	/	2.0
CCOc1ccc(/C=C2\SC(=S)NC2=O)cc1OC	0.6	21.5	44.0	-53.8	-17.3	2.0	/
CC(=O)n1cc(-c2ccncc2)c2ccccc21	-11.7	11.2	42.7	-13.5	11.0	0.0	/
Oc1ccc(/C=N/Nc2ccc(C(F)(F)F)cn2)cc1	38.2	27.7	83.1*	9.1	-46.5	0.0	63.5*
COc1c(S(=O)(=O)n2nc(C)cc2C)ccc(Cl)c1Cl	-1.3	-19.7	-0.1	-8.1	-18.8	-6.0	/
O=C1OC(c2cccs2)=N/C1=C\c1ccc(-c2ccccc2Cl)o1	-3.4	15.9	-0.3	-115.5	-41.8	0.0	/
CCN1CCN(CC(=O)Nc2nc3ccc(OC)cc3s2)CC1	2.4	25.1	83.7*	24.5	34.8	-2.0	22.0
COc1ccc(NC(=O)c2cc3cccc(OC)c3oc2=Nc2ccc(C(=O)O)cc2)cc1OC	-5.7	76.8*	82.1*	2.0	-51.1	-2.0	10.6
C(=N\Nc1ccccn1)/c1ccc2c(c1)OCCO2	19.3	4.8	82.6*	-22.9	-24.1	0.0	2.0
